Measurements reported in PubChem BioAssay AID492998 (Southern Research Specialized Biocontainment Screening …, 2010).
Out of some 2,300 compounds screened, about 550 (24%) were called active. How the calls were made is not given here. A selection follows. Measured potencies and affinities stand elsewhere.

Test: Vero E6 cell cytotoxicity, dose response, cytotoxicity control for non-replicating M. tuberculosis project, secondary assay (AID 492998);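 further: 100% = vehicle-treated cells and 0% = background wells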
Settings: series mostly up to 20 µM; viability: at the top concentration

Structure (SMILES) | viability
COC(=O)CCCC(=O)N1CCCC(C(=O)c2ccc(-c3ccccc3)cc2)C1 (stereo not given) | 105% (inactive)
CSc1nnc(Cc2ccc3c(c2)OCO3)o1 | 103% (inactive)
COc1cccc(/C=N/N2C(=O)CSC2=S)c1O | 81% (inactive)
O=C(OCn1nnc2ccccc2c1=O)c1cccs1 | 104% (inactive)
COc1ccc2cc(C(=O)C3CCCN(Cc4cccc(C)n4)C3)ccc2c1 (stereo not given) | 73% (inactive)
S=c1c2c(nc3nc[nH]n13)CCC2 | 101% (inactive)
CC1(C)CC(=O)C2=C(C1)OC(N)=C(C#N)C2C#Cc1ccccc1 (stereo not given) | 101% (inactive)
Cc1ccc(NC(=O)C(=O)NNC(=O)c2ccccc2C)cc1Cl | 87.8% (inactive)
O=C(NC1CCOc2ccccc21)c1ccc(Cl)nc1 (stereo not given) | 92.5% (inactive)
CCOC(=O)COc1ccc(C(=O)Nc2cccc(Cl)c2C)cc1 | 91.2% (inactive)
CCOC(=O)C(=CNNc1cccc(Cl)c1)C(=O)OCC | 90.4% (inactive)
Cc1cc(OCCOCCNCc2ccccc2)ccc1C(C)C | 95.5% (inactive)
O=C(OCC#CCSc1nc2ccccc2o1)c1ccco1 | 96.6% (inactive)
COc1ccc(O)c(C(=O)CC(=O)c2ccc(F)cc2)c1 | 74% (inactive)
O=C(CCNc1cccc(F)c1)c1cccc([N+](=O)[O-])c1 | 81% (inactive)
O=C(Nc1ccccc1N1CCCC1)c1cccc(F)c1 | 103% (inactive)
C/C(=N\O)c1cc(Cl)ccc1O | 94.6% (inactive)
CC12CC3CC(C)(C1)CC(C(=O)N1CCCC1)(C3)C2 | 110% (inactive)
CSc1ccc(CNc2ncc(-c3cccc([N+](=O)[O-])c3)n2C)cc1 | 95.1% (inactive)
COc1cccc(NC(=O)COC(=O)Cc2ccc(Br)cc2)c1 | 108% (inactive)
CC(C)(C)NCC1(CO)SC(N)=NC1=O (stereo not given) | 95.3% (inactive)
Cc1cc(C)nc(SC2CC(=O)N(c3ccc(C)c(C)c3)C2=O)n1 (stereo not given) | 72.2% (inactive)
Cc1ccc2nc(C)c3c(c2c1)COC3 | 100% (inactive)
O=C(COc1ccccc1)NC1CCCCC1 | 107% (inactive)

Structure (SMILES) | viability
O=C(OCn1nnc2ccccc2c1=O)C1CCCCC1 | 94.4% (inactive)
Cc1cc2cc(CNC(=O)COc3ccccc3)ccc2n1C | 96.2% (inactive)
CC1CC(C)CN(CCOCCSc2ccc(Cl)cc2)C1 (stereo not given) | 87% (inactive)
COc1ccc(Cl)cc1N=Cc1c(O)c2ccccc2oc1=O | 76.4% (inactive)
O=C(COC(=O)c1cc(Br)ccc1Cl)NC1CCCC1 | 105% (inactive)
COC(=O)COc1ccc(S(=O)(=O)N2CCN(c3ccccc3F)CC2)cc1 | 102% (inactive)
O=C1/C(=C\c2ccco2)SC(=S)N1c1ccc(O)cc1 | 103% (inactive)
Cc1ccccc1OCCC(=O)OCC(=O)NNC(=O)c1cccs1 | 104% (inactive)
CCSc1ncc(/C=N/Nc2ccc(Cl)cc2)n1C | 90.2% (inactive)
O=C(COC(=O)CCc1c[nH]c2ccccc12)Nc1ccc([N+](=O)[O-])cc1 | 101% (inactive)
CCCCOC(=O)C1CCCC(C(=O)OCCCC)N1 (stereo not given) | 113% (inactive)
O=C(COc1ccc2c(c1)CCC2)Nc1ccccn1 | 95.7% (inactive)
O=C1NC(=O)N(Cc2ccc(F)cc2)C(=O)/C1=C\c1ccc([N+](=O)[O-])s1 | 93.5% (inactive)
O=C1NC(=O)N(Cc2ccco2)C(=O)/C1=C\c1cccn1CCOc1ccc(Cl)cc1 | 98.7% (inactive)
OC(CNCCc1ccc(C(F)(F)F)cc1)COc1cccc2ccccc12 (stereo not given) | 82% (inactive)
O=C(COC(=O)c1cc(Cl)ccc1O)c1ccc2c(c1)OCO2 | 105% (inactive)
O=C1CC(Sc2ncccn2)C(=O)N1c1ccccc1C(F)(F)F (stereo not given) | 102% (inactive)
CCOC(=O)c1c(NC(=O)C2COc3ccccc3O2)sc2c1CC(C)(C)NC2(C)C (stereo not given) | 85.6% (inactive)
CCOC(=O)CCS(=O)(=O)c1nc(-c2ccccc2)cc(C(F)(F)F)n1 | 95.2% (inactive)
CCOc1ccc2ccccc2c1/C=N/NC(=O)c1ccncc1 | 95.5% (inactive)
COc1ccc(NC(=O)Nc2ccc(O)c3ccccc23)cc1 | 75.5% (inactive)
Cc1ccc(S(=O)(=O)/N=C(\CCl)N2CCOCC2)cc1 | 96.7% (inactive)
Cc1cc(CN(C)C)c(O)c(C2(C)CCCCC2)c1 | 106% (inactive)
CCCCNC(=O)N1CCc2ccccc2C1 | 96.6% (inactive)

Structure (SMILES) | viability
CCOc1ccccc1OC(=O)c1cc2ccccc2oc1=O | 95.6% (inactive)
Cc1ccc(NC(=O)C2CC2c2ccccc2)cc1 (stereo not given) | 97.4% (inactive)
CN(/N=C/c1ccc([N+](=O)[O-])o1)c1ccccc1 | 114% (inactive)
O=c1oc(-c2ccccc2[N+](=O)[O-])nc2ccccc12 | 92.6% (inactive)
COc1ccc(OC)c(N2C(=O)NC(=O)/C(=C/c3ccc([N+](=O)[O-])s3)C2=O)c1 | 88.5% (inactive)
CCC(=O)N1CCN(c2cc3c(cc2F)c(=O)c(C(=O)O)cn3CC)CC1 | 97.8% (inactive)
O=C(COC(=O)c1ccccn1)Nc1cccc(Cl)c1Cl | 97.1% (inactive)
CCOC(=O)C1CCCN(Cc2nc(Cc3ccccc3Cl)no2)C1 (stereo not given) | 110% (inactive)
CCCCCOc1ccc(CSC2=NCCN2)cc1[N+](=O)[O-] | 78% (inactive)
Cc1cc(Br)ccc1OCCCCN1CCC(C)CC1 | 98% (inactive)
CCc1ccc(C(C)NC(=O)C2CCCO2)cc1 (stereo not given) | 109% (inactive)
COc1cccc(NC(=O)c2ccc(Cn3cc([N+](=O)[O-])cn3)o2)c1 | 115% (inactive)
CC1CCN(S(=O)(=O)c2cccc(C(=O)Oc3ccc([N+](=O)[O-])cc3)c2)CC1 | 101% (inactive)
Cc1ccc(-c2ccc(/C=N/NC(=O)CN3CCOCC3)o2)cc1[N+](=O)[O-] | 87.5% (inactive)
CCS(=O)(=O)c1ncc(Cl)c(C(=O)Nc2ccc(S(=O)(=O)N3CCC(C)CC3)cc2)n1 | 88.8% (inactive)
O=C(Nc1ccc(S(=O)(=O)N2CCOCC2)cc1)c1ccc([N+](=O)[O-])s1 | 74.6% (inactive)
CCN1CCN(Cc2cc(C(C)(C)C)c(O)c(C(C)(C)C)c2)CC1 | 98.1% (inactive)
O=C(N/N=C/c1ccc(OC(=O)c2cccs2)cc1)c1ccccn1 | 100% (inactive)
COc1cc(C2C3=C(CC(C)(C)CC3=O)OC(N)=C2[N+](=O)[O-])ccc1O (stereo not given) | 98.8% (inactive)
CC(C)CCNCC(O)CON=C1c2ccccc2-c2ccccc21 (stereo not given) | 82.9% (inactive)
O=C(O)c1ccc(NS(=O)(=O)/C=C/c2ccccc2)cc1O | 95.3% (inactive)
O=C(N/N=C/c1ccc(Br)s1)c1ccccc1[N+](=O)[O-] | 79.6% (inactive)
CCOC(=O)N/N=C\c1ccc([N+](=O)[O-])s1 | 81.2% (inactive)
CCCOC(=O)c1ccc(NC(=O)Cc2cccs2)cc1 | 109% (inactive)

Structure (SMILES) | viability
CCOc1ccc(NC(=O)CCC(=O)N/N=C/c2ccc([N+](=O)[O-])s2)cc1 | 78.7% (inactive)
Cc1cccc(NCc2ccc([N+](=O)[O-])s2)c1 | 87.4% (inactive)
O=C(NNc1ccc([N+](=O)[O-])cc1)c1ccccc1Cl | 101% (inactive)
Cc1ccc(C2=N/C(=C\c3cccnc3)C(=O)O2)cc1 | 106% (inactive)
CCOC(=O)c1cc(COc2cc(Cl)cc(Cl)c2)on1 | 98.4% (inactive)
O=C(c1cc2ccccc2o1)c1nc2c(n1O)CCCCC2 | 104% (inactive)
Nc1cccn2c(-c3ccc(Cl)cc3)cnc12 | 101% (inactive)
CC1(C(=O)OCC(=O)Nc2nnc(-c3ccccc3)o2)CC1(Cl)Cl (stereo not given) | 71.1% (inactive)
CCOC(=O)C1CCCc2c1[nH]c1c(C(N)=O)cccc21 (stereo not given) | 106% (inactive)
Cc1ccc(Oc2c(C(N)=O)cc([N+](=O)[O-])cc2[N+](=O)[O-])cc1 | 94.9% (inactive)
COc1cc(/C=C/c2ccc3c([N+](=O)[O-])cccc3n2)ccc1OCC(=O)O | 99.9% (inactive)
CCC1CCc2sc(C(=O)NNC(=O)c3ccncc3)cc2C1 (stereo not given) | 106% (inactive)
CN(CCS(=O)(=O)c1ccc(Cl)cc1)Cc1cccnc1 | 85% (inactive)
CC(=O)c1ccc(NC(=O)c2cc(CC(C)C)on2)cc1 | 106% (inactive)
CC(C)(C)Nc1nc(NC(C)(C)C)nc(-n2ccnc2)n1 | 79.9% (inactive)
O=C(NC(=S)Nc1ccc(F)cc1)C1CCCCC1 | 89.2% (inactive)
COC(=O)COc1cccc(NC(=O)c2ccc(Cl)cc2)c1 | 106% (inactive)
Cc1cc(NC(=O)COc2ccccc2)ccc1Cl | 90.2% (inactive)
CC(C)c1ccc(OCC(=O)NNC(=O)c2cnccn2)cc1 | 91% (inactive)
CCc1ccc(OCC(=O)Nc2ccncc2)c(Br)c1 | 96.3% (inactive)
O=C(Oc1cccnc1)c1ccc(Cl)c(Cl)c1 | 121% (inactive)
Cc1cc(Br)ccc1OCC(=O)NNC(=O)C(=O)Nc1ccccc1 | 102% (inactive)
Cc1cc(OCC(=O)Nc2ccncc2)ccc1Br | 108% (inactive)
O=C(NNC(=O)c1ncc(Cl)c(Cl)c1Cl)c1ccc(F)cc1 | 87% (inactive)

Structure (SMILES) | viability
CCc1ccc(NC(=O)C(=O)NNC(=O)COc2cccc(OC)c2)cc1 | 97.4% (inactive)
Cc1cc2cc(CNC(=O)C3CCCC3)ccc2n1C | 105% (inactive)
O=C(CCC1CCCCC1)NCc1ccc(F)cc1 | 105% (inactive)
Clc1ccc(SCCCCN2CCNCC2)cc1 | 85% (inactive)
O=C(NCC1CCCCC1)c1ccc([N+](=O)[O-])cc1 | 94.3% (inactive)
CCCCOC(=O)c1ccc(NC(=O)c2nn(C)cc2Br)cc1 | 79.3% (inactive)
O=C(NCCSc1ccccc1)c1ccc(Br)cc1 | 107% (inactive)
Cc1ccc2cc(/C=N/NC(=O)[C@H](C)NC(=O)OC(C)(C)C)c(Cl)nc2c1 | 95.6% (inactive)
CN1CC(=O)NC1=NC(=O)C12CC3CC(CC(C3)C1)C2 | 77.2% (inactive)
Cc1cc(Br)ccc1OCCCCN1CCCCC1 | 80.3% (inactive)
CCOC(=O)c1csc(NC(=O)COc2ccc(Cl)cc2Cl)n1 | 98.5% (inactive)
CCOc1ccc(Cn2c(=O)oc3ccccc32)cc1 | 102% (inactive)
CC1C/C(=N/N2C(=O)CSC2=S)CC(C)(C)C1 (stereo not given) | 96.3% (inactive)
C/C(=N/NC(=O)c1ccncc1)C1=C(O)CC(C)(C)CC1=O | 107% (inactive)
CC1=C(/C=C/C(C)=N\NC(=O)c2ccncc2)C(C)(C)CCC1 | 95.3% (inactive)
C=CCNCC(=O)N1N=C(c2ccc3ccccc3c2)CC1c1ccc(OC)cc1 (stereo not given) | 76.9% (inactive)
CCn1ccc(C(=O)Nc2cccc(Cl)c2)n1 | 99.4% (inactive)
CCn1nnc(NC(=O)c2sc3ccccc3c2Cl)n1 | 93.4% (inactive)
CCCc1cc(C(=O)Nc2cccc(C(C)=O)c2)no1 | 104% (inactive)
CC(C)(C)c1ccc(OCCC(=O)OCC(=O)NC2CCCCC2)cc1 | 80.5% (inactive)
COC(=O)CCC(=O)Nc1sc(Cc2ccccc2)c(C)c1C(N)=O | 93.4% (inactive)
COc1ccc(C(CNC(=O)c2cccc(NS(=O)(=O)c3ccc(C)c(F)c3)c2)N2CCCC2)cc1 (stereo not given) | 92% (inactive)
COC(=O)c1ccccc1Sc1ncnc2onc(C)c12 | 87.7% (inactive)
Cc1noc2ncnc(Sc3ccc(Br)cc3)c12 | 72.2% (inactive)
